High-throughput results (PubChem BioAssay)
Tb PGK inh: T. brucei PGK inhibition | P07378 | PGK/GAPDH coupled, Kinase-Glo luminescence, 60 min | Potency, µM (highest dose often 57.5 µM), most hits filed as inhibitors | actives 0.043% (n = 380,000) | AID 602233; also: nearly all actives have a fitted effect of over 60% in size
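Recombinant glycosomal PGK reaction used 1,3-bisphosphoglycerate generated in-well by GAPDH (100nM final) in 100mM TEA pH 7.6, 5mM MgCl2, 0.01% Tween-20. After 60 minutes at room temperature, ATP was read by Kinase-Glo Plus luminescence end-point.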
GLP1R inv ag: acts as inverse agonist at human GLP-1 receptor | Potency, µM (highest dose often 38.3 µM), actives largely listed as inhibitors | actives 1.6% (n = 410,000) | AID 624417 | P43220 | HEK293 GLP-1R CRE-luciferase, luminescence, 24 h; GLP-1R form is constitutively active; also: nearly all actives have a fitted effect of over 55% in size
Target sequence (P43220 whole entry, looked up): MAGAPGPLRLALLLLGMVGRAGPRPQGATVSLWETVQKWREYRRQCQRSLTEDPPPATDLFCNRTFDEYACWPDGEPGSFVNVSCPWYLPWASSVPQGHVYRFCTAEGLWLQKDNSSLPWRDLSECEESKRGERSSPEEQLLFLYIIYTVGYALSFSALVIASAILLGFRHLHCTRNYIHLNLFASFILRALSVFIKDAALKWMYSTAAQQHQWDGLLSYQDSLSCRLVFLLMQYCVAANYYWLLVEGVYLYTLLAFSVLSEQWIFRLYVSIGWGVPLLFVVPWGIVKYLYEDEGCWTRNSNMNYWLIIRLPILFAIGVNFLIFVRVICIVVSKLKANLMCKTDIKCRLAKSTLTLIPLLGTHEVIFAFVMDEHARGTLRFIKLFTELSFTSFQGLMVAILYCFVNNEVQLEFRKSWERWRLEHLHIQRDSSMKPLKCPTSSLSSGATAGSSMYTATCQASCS
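Assay principle: reduced luminescence from a cAMP-responsive reporter in HEK293 cells co-expressing a constitutively active GLP-1R. Conditions: 24 hr compound incubation, 37 deg C, 5% CO2.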
Tb PFK block: T. brucei PFK enzyme inhibition; O15648; T. brucei PFK, ADP-Glo luminescence; Potency, µM (top dose mostly 57.5 µM), most hits filed as inhibitors; actives 0.17% (n = 330,000); also: nearly all actives have a fitted effect of over 60% in size
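ADP-Glo luminescence quantified ADP after 45 min at room temperature, with 1.25 nM T. brucei PFK, 0.1 mM ATP and 0.5 mM fructose-6-phosphate in pH 8.0 TEA buffer. qHTS titrations up to 57 µM; curves classified by quality.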
GLP1R cytotox: cytotoxic in the GLP-1 receptor inverse agonist counter-screen. HEK293 cAMP-luciferase reporter cells, luminescence, 24 h. Potency, µM (series often up to 38.3 µM), usual class: inhibitors. actives 0.13% (n = 410,000). AID 624418;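 also: loss of luciferase light is scored as toxicity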
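Seeding density was 200 cells/uL; after overnight-length (12 h) culture, 23 nL compounds went on for 24 h at 37 °C. Readout used a luciferase detection reagent, luminescence taken after 12 min at room temperature.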
GLP-1R agonist: agonists of human GLP-1 receptor; Potency, µM (doses to about 45.6 µM), actives largely listed as activators; HEK293 GLP-1R CRE-luciferase, luminescence, 4-6 h; cells express a hypersensitive GLP-1R form; P43220; actives 0.007% (n = 380,000)
Pin1 inh: inhibitors of human Pin1. Pin1 FP peptide displacement, HiFluor488, 10 min. Potency, µM (highest dose often 115 µM), hits mostly inhibitors. actives 0.009% (n = 390,000). Q13526; active = well fitted inhibition curve with a large enough effect in the polarisation, with a control signal flat, not every such curve was filed as active; inconclusive = small, poorly fitted or top-dose-only effect, or effect the other way, or a change in a side signal; inactive = no such curve, though single readings can be large or run the other way; the % refers to the polarisation
Numbers stand for hits; 0 = inactive; ? = inconclusive; - = no result given. This is a sample that favours compounds with a hit; in the whole collection about 1.8% have one here. Unless noted, calls follow the shape of the dose curve; as a rule, active = well fitted curve in the direction sought with a large enough effect; inconclusive = small, poorly fitted or top-dose-only effect, or another doubt; inactive = no such curve, though single readings can be large; an effect the other way counts as inactive or inconclusive.

SMILES | Tb PGK inh | GLP1R inv ag | Tb PFK block | GLP1R cytotox | GLP-1R agonist | Pin1 inh
CCn1cc2nc(SCc3ccc(C)cc3)n(CCc3ccccc3)c(=O)c2n1 | 0 | ? | - | 0 | - | 0
CN(CC1COc2ccccc2O1)C(=S)NC1CCCCC1 (stereo not given) | 0 | 5.01µM | 0 | 0 | 0 | 0
Oc1c(C(c2cccc(Br)c2)N2CCCC2)sc2nc(-c3ccco3)nn12 (stereo not given) | 0 | ? | - | 0 | - | ?
Cc1cc2c(cc1S(=O)(=O)Nc1cccc(Cl)c1C)OCCN2C | 0 | 10µM | - | 0 | - | 0
C=C[C@H]1CN2CCC1C[C@@H]2C(O)c1ccnc2ccc(OC)cc12 (stereo not given in full) | - | - | - | - | - | 0
CC1(C)Cc2ccccc2-c2nc3ccccc3c(=O)n21 | 0 | 7.94µM | 0 | 0 | 0 | 0
N[C@@H](Cc1ccc(O)c(O)c1)C(=O)O | 22.4µM | 0 | - | 0 | 0 | ?
Cc1ccc2nc(-c3ccc(NS(C)(=O)=O)cc3)cc(-c3ccccc3)c2c1 | 0 | 0 | 0 | 0 | 0 | 0
O=C(c1ccccc1)c1c[nH]c(C(=O)NNc2ccccc2)c1 | 0 | 2.5µM | 0 | 0 | 0 | 0
O=[N+]([O-])c1cccc(S(=O)(=O)N2CCN(S(=O)(=O)c3ccc4c(c3)OCCO4)CC2)c1 | - | - | - | - | - | 0
O=C(O)c1cccc(-n2cccc2/C=C2/NC(=O)N(c3cccc(Cl)c3)C2=O)c1 | ? | 0 | 0 | 0 | 0 | -
Cc1ccc(N(Cc2cc(=O)[nH]c3ccccc23)C(=O)CCl)c(C)c1 | 0 | 5.6µM | 0 | 0 | 0 | ?
Cc1cc2c(s1)c1cnn(Cc3cccc(Cl)c3F)c(=O)c1n2C | - | - | - | - | - | 0
COc1ccc(-c2nc3cccc(C)n3c2Nc2ccc(C)cc2)cc1 | - | - | - | - | - | 0
O=C(CSc1nc2c(sc3ccccc32)c(=O)n1CCCN1CCCC1)NCc1ccco1 | 0 | 10µM | 0 | ? | 0 | ?
O=C1CN(C(=O)COc2ccc(Cl)cc2Cl)C(c2ccccc2)c2cc(F)ccc2N1 (stereo not given) | 0 | ? | - | 0 | - | 0
COc1cccc(-c2nnc(SCC(=O)N3CC(C)CC(C)C3)o2)c1 (stereo not given) | 0 | 11.2µM | 0 | 0 | 0 | 0
CC1CCN(c2ccc(NC(=O)c3cccc(Cl)c3)cc2C(=O)O)CC1 | ? | 0 | - | 0 | - | 0
CCCC(=O)NC(c1ccc2c(c1)OCO2)c1cc(Cl)c2cccnc2c1O (stereo not given) | 0 | 4µM | 0 | 0 | 0 | 0
CCCCN(C)CCCNC(=O)C1CCN(S(=O)(=O)CCC)CC1 | 0 | 0 | - | 0 | 0 | 0
CCOC(=O)c1cnc2ccc(OCC)cc2c1Nc1ccc(OCc2ccccc2Cl)cc1 | 0 | ? | - | 0 | - | 0
CCCCCC(=O)NC(Nc1ccc(S(N)(=O)=O)cc1)C(Cl)(Cl)Cl (stereo not given) | 0 | 0 | 0 | 0 | 0 | 0
CCOC(=O)c1ccc(NC(=S)N2CCN(C)CC2)cc1 | ? | 0 | 0 | 0 | 0 | 0
Cc1ccc(S(=O)(=O)NC(CC(C)C)C(=O)NCC(c2ccco2)N2CCCCC2)cc1 (stereo not given) | 0 | 4.47µM | 0 | 0 | 0 | 0
Cc1cc(C)nc(-n2nc(C)cc2NC(=O)CN2CCCC2)n1 | - | ? | 0 | ? | 0 | 0
SMILES | Tb PGK inh | GLP1R inv ag | Tb PFK block | GLP1R cytotox | GLP-1R agonist | Pin1 inh
CC(NCC(=O)NC(=O)NC1CCCC1)c1ccc(Cl)cc1Cl (stereo not given) | 0 | 10µM | 0 | 0 | 0 | 0
Cc1ccnc(NC(=O)/C=C/c2ccccc2Cl)c1 | 0 | 10µM | 0 | 0 | 0 | 0
COc1ccccc1C(=O)NNC(=O)c1cccc(F)c1 | 0 | 8.9µM | ? | 0 | 0 | 0
CCCCNC(=O)C1CCC(CNS(=O)(=O)c2ccc(Cl)cc2)CC1 (stereo not given) | 0 | 0 | - | 0 | - | 0
COc1ccc(-n2cnc3c(c2=N)C(c2cccc(OC)c2)c2c(ccc4ccccc24)O3)cc1 (stereo not given) | - | - | - | - | - | 0
Clc1ccc(Nc2nnc(Cc3ccncc3)c3ccccc23)cc1 | - | - | - | - | 0 | -
CC(=O)N/N=C\c1cccc(OC/C=C/c2ccccc2)c1 | 0 | 3.55µM | 0 | 0 | 0 | 0
